{"source": "PubChem BioAssay (NCATS)", "note": "Values joined by “and” are separate entries in the source; they are usually repeats but may differ in a detail not shown here. Equal entries are not always repeated. Records with an inconclusive call do not appear. Active and inactive are the calls of the source. Unless noted, calls follow the shape of the dose curve; as a rule, active = well fitted curve in either direction with a large enough effect (not every such curve was filed as active); inconclusive = small, poorly fitted or top-dose-only effect, or another doubt; inactive = flat fitted curve, though single readings scatter. For Potency in this document: potency is read from the fitted curve at half-maximal effect.", "data": [{"test_system": "not listed separately", "test": "AP1 Signaling Pathway (AID 357);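 also: ME-180 reporter cells stimulated with EGF at its EC50 level; % is scaled to controls: 0 for no effect and ±100 for the full control effect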", "settings": "ME-180 AP-1-bla reporter, EGF-induced, beta-lactamase ratio, 5 h; at 7.69 µM (top of the series) unless noted", "method_in_brief": "(§1)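 AP-1-bla ME-180 cells, Opti-MEM + 0.5% dialyzed FBS, plated overnight 37 °C. Cpd titration + EC50 EGF, 5 h 37 °C. CCF4 2.5 h RT; ex 405, em 460/530 ratio → %activity, AC50.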", "values": [{"smiles": "NCCNc1ncnc2ccc(Cl)cc12", "activity change, negative = inhibition": "5.69% (inactive)"}, {"smiles": "O=C(NCCO)c1ccc(Cl)cc1", "activity change, negative = inhibition": "-0.923% (inactive)"}, {"smiles": "O=c1cc(CF)[nH]c(=S)[nH]1", "activity change, negative = inhibition": "6.77% (inactive)"}, {"smiles": "c1ccc2cc(-c3cc(-c4cc(-c5ccc6ccccc6c5)on4)no3)ccc2c1", "activity change, negative = inhibition": "2.52% (inactive)"}, {"smiles": "CN(C)CN1C(=O)S/C(=C2/C(=O)N(CN(C)C)c3ccccc32)C1=O", "activity change, negative = inhibition": "-4.12% (inactive)"}, {"smiles": "NC(=O)c1ncn([C@@H]2O[C@@H](CO)[C@@H](O)[C@H]2O)n1", "activity change, negative = inhibition": "18.3% [at 38 µM] (inactive)"}, {"smiles": "O=C(O)/C(=C\\c1ccccc1)c1ccccc1", "activity change, negative = inhibition": "3.72% (inactive)"}, {"smiles": "NCCCc1ccc2oc3ccccc3c2c1", "activity change, negative = inhibition": "19.9% (inactive)"}, {"smiles": "N=c1ccn2c(n1)O[C@@H]1[C@@H](O)[C@H](CO)O[C@H]12", "activity change, negative = inhibition": "-4.43% [at 38 µM] (inactive)"}, {"smiles": "CN(C)c1ccc(-c2nc(N3CCNCC3)c3ccccc3n2)cc1", "activity change, negative = inhibition": "-12.7% (inactive)"}, {"smiles": "CN1C[C@H](c2ccccc2)C(O)([C@]2(c3ccccc3)CN(C)C[C@@H](c3ccccc3)C2=O)[C@H](c2ccccc2)C1", "note": "(some centres not stated)", "activity change, negative = inhibition": "0.442% (inactive)"}, {"smiles": "C[N+](C)(C)/N=C\\c1ccc(O)c(O)c1", "activity change, negative = inhibition": "4.59% (inactive)"}, {"smiles": "CSc1ccc(NC(=O)Nc2cc(C)ccn2)cc1", "activity change, negative = inhibition": "0.23% (inactive)"}, {"smiles": "N[C@H](COP(=O)(O)O)C(=O)O", "activity change, negative = inhibition": "-5.61% [at 38 µM] (inactive)"}, {"smiles": "C[C@H](CN(C)C)C(=O)c1ccccc1C(=O)O", "activity change, negative = inhibition": "-1.25% (inactive)"}, {"smiles": "O=C(O)c1cc(-c2ccc(-c3ccc(-c4cc(C(=O)O)c5cc(Cl)ccc5n4)cc3)cc2)nc2ccc(Cl)cc12", "activity change, negative = inhibition": "-6.84% (inactive)"}, {"smiles": "Cc1cc2nc([C@H](C)C(=O)c3ccc(Cl)cc3)c(=O)[nH]c2cc1C", "activity change, negative = inhibition": "-1.07% (inactive)"}, {"smiles": "NCS(=O)(=O)O", "activity change, negative = inhibition": "-4.59% (inactive)"}, {"smiles": "O=C(O)CCCC[C@H]1CCSS1", "activity change, negative = inhibition": "-4.68% [at 38 µM] (inactive)"}, {"smiles": "O=C(C[n+]1ccc2ccccc2c1)c1ccc2ccc3ccccc3c2c1", "activity change, negative = inhibition": "0.901% (inactive)"}, {"smiles": "COc1cc2nc(N(C)CCCNC(=O)[C@@H]3CCCO3)nc(N)c2cc1OC", "activity change, negative = inhibition": "7.7% [at 17.2 µM] (inactive)"}, {"smiles": "C[N+]1(NCC[N@@+]2(C)CCc3ccccc3C2)CCCCC1", "activity change, negative = inhibition": "-4.59% (inactive)"}, {"smiles": "Oc1ccc([C@@H]2CNCCc3c2cc(O)c(O)c3Cl)cc1", "activity change, negative = inhibition": "-5.37% [at 38 µM] (inactive)"}]}, {"test_system": "not listed separately", "test": "AP1 Signaling Pathway (AID 357)", "settings": "ME-180 AP-1-bla reporter, EGF-induced, beta-lactamase ratio, 5 h; at 17.2 µM (top of the series)", "method_in_brief": "as §1", "values": [{"smiles": "CC(=O)N1CCN(c2ccc(OC[C@@H]3CO[C@@](Cn4ccnc4)(c4ccc(Cl)cc4Cl)O3)cc2)CC1", "activity change, negative = inhibition": "-18.1% (inactive)"}, {"smiles": "CC(C)(C)c1ccc([C@@H](O)CCCN2CCC(C(O)(c3ccccc3)c3ccccc3)CC2)cc1", "activity change, negative = inhibition": "2.82% (inactive)"}, {"smiles": "Cc1nnc(SCC2=C(C(=O)O)N3C(=O)[C@@H](NC(=O)Cn4cnnn4)[C@@H]3SC2)s1", "activity change, negative = inhibition": "3.67% (inactive)"}, {"smiles": "CN1[C@@H]2CC[C@H]1CC(OC(=O)[C@@H](CO)c1ccccc1)C2", "note": "(some centres not stated)", "activity change, negative = inhibition": "-0.827% (inactive) and 1.39% (inactive)"}, {"smiles": "C(=C/c1ccccc1)/CN1CCN(C(c2ccccc2)c2ccccc2)CC1", "activity change, negative = inhibition": "-10.7% (inactive)"}]}, {"test_system": "not listed separately", "test": "AP1 Signaling Pathway (AID 357)", "settings": "ME-180 AP-1-bla reporter, EGF-induced, beta-lactamase ratio, 5 h; at 38 µM (top of the series)", "method_in_brief": "as §1", "values": [{"smiles": "CC(=O)N1CCN(c2ccc(OC[C@@H]3CO[C@@](Cn4ccnc4)(c4ccc(Cl)cc4Cl)O3)cc2)CC1", "activity change, negative = inhibition": "-10.5% (inactive)"}, {"smiles": "CC(C)(C)c1ccc([C@@H](O)CCCN2CCC(C(O)(c3ccccc3)c3ccccc3)CC2)cc1", "activity change, negative = inhibition": "6.21% (inactive)"}, {"smiles": "Cc1nnc(SCC2=C(C(=O)O)N3C(=O)[C@@H](NC(=O)Cn4cnnn4)[C@@H]3SC2)s1", "activity change, negative = inhibition": "2.44% (inactive)"}, {"smiles": "CN1[C@@H]2CC[C@H]1CC(OC(=O)[C@@H](CO)c1ccccc1)C2", "note": "(some centres not stated)", "activity change, negative = inhibition": "10.7% (inactive) and -6.14% (inactive)"}, {"smiles": "C(=C/c1ccccc1)/CN1CCN(C(c2ccccc2)c2ccccc2)CC1", "activity change, negative = inhibition": "-3.02% (inactive)"}]}, {"target": "Cytochrome P450 1A2 (Homo sapiens) (UniProt P05177)", "sequence (P05177 whole entry, looked up)": "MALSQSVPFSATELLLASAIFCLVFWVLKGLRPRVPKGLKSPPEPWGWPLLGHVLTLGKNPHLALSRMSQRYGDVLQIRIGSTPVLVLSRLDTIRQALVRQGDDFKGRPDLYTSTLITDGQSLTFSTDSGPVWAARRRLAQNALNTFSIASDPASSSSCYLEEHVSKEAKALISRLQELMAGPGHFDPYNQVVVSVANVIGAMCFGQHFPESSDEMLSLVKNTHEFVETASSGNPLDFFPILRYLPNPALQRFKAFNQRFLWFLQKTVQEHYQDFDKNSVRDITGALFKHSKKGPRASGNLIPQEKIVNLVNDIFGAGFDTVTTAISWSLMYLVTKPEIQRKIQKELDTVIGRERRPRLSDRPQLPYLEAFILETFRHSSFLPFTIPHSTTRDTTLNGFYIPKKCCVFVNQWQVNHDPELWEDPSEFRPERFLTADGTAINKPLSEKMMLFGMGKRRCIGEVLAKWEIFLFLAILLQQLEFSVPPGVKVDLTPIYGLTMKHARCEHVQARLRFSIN", "test": "p450-cyp1a2 (AID 410; calls by dose curve)", "settings": "recombinant CYP1A2, luciferin-ME demethylation, luminescence; series mostly up to 11.4 µM", "method_in_brief": "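Read-out is luminescence from luciferin produced by CYP1A2 demethylation of Luciferin-ME (100uM, at Km). Detection reagent stopped the 60 min NADPH-dependent reaction; signals were normalized to 57 uM furafylline.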", "values": [{"smiles": "NCCNc1ncnc2ccc(Cl)cc12", "Potency": "1000 nM (active)"}, {"smiles": "O=C(NCCO)c1ccc(Cl)cc1", "Potency": "3980 nM (active)"}, {"smiles": "O=c1cc(CF)[nH]c(=S)[nH]1", "Potency": "inactive"}, {"smiles": "c1ccc2cc(-c3cc(-c4cc(-c5ccc6ccccc6c5)on4)no3)ccc2c1", "Potency": "1580 nM (active)"}, {"smiles": "CN(C)CN1C(=O)S/C(=C2/C(=O)N(CN(C)C)c3ccccc32)C1=O", "Potency": "794 nM (active)"}, {"smiles": "NC(=O)c1ncn([C@@H]2O[C@@H](CO)[C@@H](O)[C@H]2O)n1", "Potency": "inactive"}, {"smiles": "O=C(O)/C(=C\\c1ccccc1)c1ccccc1", "Potency": "inactive"}, {"smiles": "NCCCc1ccc2oc3ccccc3c2c1", "Potency": "31.6 nM (active)"}, {"smiles": "N=c1ccn2c(n1)O[C@@H]1[C@@H](O)[C@H](CO)O[C@H]12", "Potency": "inactive"}, {"smiles": "Cc1nnc(SCC2=C(C(=O)O)N3C(=O)[C@@H](NC(=O)Cn4cnnn4)[C@@H]3SC2)s1", "Potency": "inactive"}, {"smiles": "CN(C)c1ccc(-c2nc(N3CCNCC3)c3ccccc3n2)cc1", "Potency": "10000 nM (active)"}, {"smiles": "CN1C[C@H](c2ccccc2)C(O)([C@]2(c3ccccc3)CN(C)C[C@@H](c3ccccc3)C2=O)[C@H](c2ccccc2)C1", "note": "(some centres not stated)", "Potency": "inactive"}, {"smiles": "C[N+](C)(C)/N=C\\c1ccc(O)c(O)c1", "Potency": "10000 nM (active)"}, {"smiles": "CSc1ccc(NC(=O)Nc2cc(C)ccn2)cc1", "Potency": "501 nM (active)"}, {"smiles": "N[C@H](COP(=O)(O)O)C(=O)O", "Potency": "inactive"}, {"smiles": "C[C@H](CN(C)C)C(=O)c1ccccc1C(=O)O", "Potency": "inactive"}, {"smiles": "O=C(O)c1cc(-c2ccc(-c3ccc(-c4cc(C(=O)O)c5cc(Cl)ccc5n4)cc3)cc2)nc2ccc(Cl)cc12", "activity change, negative = inhibition": "-18.2% [at 2.29 µM] (inactive)"}, {"smiles": "Cc1cc2nc([C@H](C)C(=O)c3ccc(Cl)cc3)c(=O)[nH]c2cc1C", "Potency": "501 nM (active)"}, {"smiles": "NCS(=O)(=O)O", "activity change, negative = inhibition": "-5.6% [at 2.29 µM] (inactive)"}, {"smiles": "O=C(O)CCCC[C@H]1CCSS1", "Potency": "inactive"}, {"smiles": "O=C(C[n+]1ccc2ccccc2c1)c1ccc2ccc3ccccc3c2c1", "Potency": "2510 nM (active)"}, {"smiles": "COc1cc2nc(N(C)CCCNC(=O)[C@@H]3CCCO3)nc(N)c2cc1OC", "Potency": "inactive"}, {"smiles": "C[N+]1(NCC[N@@+]2(C)CCc3ccccc3C2)CCCCC1", "Potency": "inactive"}, {"smiles": "Oc1ccc([C@@H]2CNCCc3c2cc(O)c(O)c3Cl)cc1", "Potency": "inactive"}]}]}
